Results on 38 molecules are retold here after PubChem BioAssay (EPA / NIEHS).

Broadly, the AC50 is the concentration at which the activity in the assay is half-maximal.

Values joined by “and” are separate entries in the source; they are usually repeats but may differ in a detail not shown here. Equal values may be shown once. Active and inactive are the calls of the source. How the source made its calls: active means hit-call score of the fitted dose curve at least 0.9, where 1 is the maximum; inactive means score below 0.9.

Read-out in this experiment: Plasminogen activator inhibitor-1 (PAI1), SERPINE1 (gene 5054)
Kind of experiment: BSK_MyoF_PAI1: BioMAP Diversity Plus: MyoF Assay for Plasminogen activator inhibitor-1 (PAI1) Biomarker Activity (AID 2284256). The note with it: primary human lung fibroblasts. Here is the method:
BSK_MyoF is a cell-based, multiplexed-readout assay that uses lung fibroblasts, […], with measurements taken at 24 hours after chemical dosing in a microplate: 96-well plate.BSK_MyoF_PAI1 is an assay component measured in the BSK_MyoF assay. It measures PAI-1 antibody related to regulation of gene expression using ELISA technology.Data from the assay component BSK_MyoF_PAI1 was analyzed at the endpoint, BSK_MyoF_PAI1, in the positive analysis fitting direction relative to DMSO as the negative control and baseline of activity. Using a type of binding reporter, gain or loss-of-signal activity can be used to understand protein changes. To generalize the intended target to other relatable targets, this assay endpoint is annotated to the 'cytokine' intended target family, where the subfamily is 'plasmogen activator inhibitor'.
The levels of cell surface (or secreted, indicated by the prefix "s") biomarker endpoints were measured by ELISA. Overt cytotoxicity to cells in confluent adherent cultures (all systems other than the BT system) was assessed by measuring total protein levels using sulforhodamine B (SRB) staining in parallel cultures at the time of biomarker measurements, indicated as SRB endpoints. For proliferation assays for adherent cell types, individual cell types are cultured at sub-confluence and relative cell numbers quantified by SRB staining at time points optimized for each system (48 h: 3C and CASM3C systems; 72 h: BT and HDF3CGF systems; 96 h: SAg system). SRB was performed by staining cells with 0.1% SRB after fixation with 10% TCA and reading wells at 560 nm.Viability and proliferation of PBMC (T cells) was quantified by Alamar Blue reduction for the SAg and BT systems. For PBMC viability (referred to as PBMC Cytotoxicity within the assay endpoint names), cells were plated (75,000/well in a 96-well plate) and then chemical samples added for 1 h before addition of activators, SEB and TSST-1 (20 ng/mL final concentration each). Cells were incubated for 90 h. Then, Alamar Blue (20 uL/well) (Invitrogen, Cat DAL1100) was added for 6 h, and the plates were read with a fluorescence microplate reader at 546/580 nm (excitation/emission). For PBMC proliferation, cells were plated and activated as above but incubated for only 16 h prior to addition of Alamar Blue. Plates were read after 6 h.
For `CC1=NN(c2ccccc2)C(=O)C1`, the outcome was inactive.
With `COc1cccc(O)c1`, the result was inactive.
Regarding `O=P(O)(O)CCC(F)(F)C(F)(F)C(F)(F)C(F)(F)C(F)(F)C(F)(F)C(F)(F)C(F)(F)F`, the result was inactive.
For the molecule `C[C@]12CC[C@@H]3c4ccc(O)cc4CC[C@H]3[C@@H]1C[C@@H](O)[C@@H]2O`, the outcome was inactive.
The same measure, in the same setting: under `Clc1ccc(Nc2nnc(Cc3ccncc3)c3ccccc23)cc1` stands “inactive”.
Take `O=C(CC(=O)C(F)(F)C(F)(F)C(F)(F)F)c1cccs1`: the result was inactive.
Same read-out and setting: under `CC[N+](CC)(CC)Cc1ccccc1` stands “inactive”; under `C=CC(=O)OCCC(F)(F)C(F)(F)C(F)(F)C(F)(F)C(F)(F)C(F)(F)C(F)(F)C(F)(F)F`, “inactive”.
For `CN(C)c1ccc(C(=C2C=CC(=[N+](C)C)C=C2)c2ccccc2)cc1`, the AC50 is 0.675 µM (active).
Turning to `C=COC(=O)C(C)(C)CCCCCC`, the AC50 was 34 µM (active).
For `C=CC(C)(CCC=C(C)C)OC(C)=O` (stereo not drawn), the outcome was inactive.
On to `CC(C)(C)c1ccc(O)c(O)c1`, for which the AC50 is 33.3 µM (active).
Same read-out and setting: under `O=C(O)C(F)(F)OC(F)(F)C(F)(F)OC(F)(F)C(F)(F)OC(F)(F)C(F)(F)C(F)(F)C(F)(F)F` stands 14.6 µM (active) and 13.3 µM (active).
As to `O=C1c2ccc(O)c(O)c2C(=O)c2c(O)ccc(O)c21`, the outcome was inactive.
Turning to `COCN(COC)c1nc(N(COC)COC)nc(N(COC)COC)n1`, the outcome was inactive.
Same read-out and setting: under `CCOC(=O)CN[C@@H](C(=O)N1CC[C@H]1C(=O)NCc1ccc(/C(N)=N/O)cc1)C1CCCCC1` stands “inactive”.
In the case of `CCCCC(CC)C(=O)OCCOCCOCCOCCOC(=O)C(CC)CCCC` (stereo not drawn), the outcome was inactive.
The same measure, in the same setting: under `C=CC(=C)CC/C=C(\C)CCC=C(C)C` stands “inactive”; under `COC1=CC(=O)C[C@@H](C)[C@]12Oc1c(Cl)c(OC)cc(OC)c1C2=O`, “inactive”.
For the molecule `O=C(NO)c1ccccc1`, the result was inactive.
Consider `Oc1cc2ccccc2cc1O`, for which the result was inactive.
Same read-out and setting: under `CN(Cc1cnc2nc(N)nc(N)c2n1)c1ccc(C(=O)N[C@@H](CCC(=O)O)C(=O)O)cc1` stands “inactive”; under `Cc1ccc(N=Nc2c(O)ccc3ccccc23)c(C)c1`, “inactive”.
For the molecule `NC(=NCCCCCCN=C(N)/N=C(\N)Nc1ccc(Cl)cc1)/N=C(\N)Nc1ccc(Cl)cc1`, the AC50 is 4.43 µM (active).
Turning to `O=C(O)CCC(F)(F)C(F)(F)C(F)(F)C(F)(F)C(F)(F)F`, the outcome was inactive.
Regarding `CCCCCc1ccc(O)cc1`, the AC50 was 32.2 µM (active).
Consider `Cc1cccc2c1ccc1ccccc12`, for which the outcome was inactive.
Same read-out and setting: under `OCC(F)(F)C(F)(F)C(F)(F)C(F)(F)C(F)(F)C(F)(F)C(F)(F)C(F)(F)C(F)(F)C(F)(F)C(F)(F)F` stands “inactive”.
Turning to `CN(CCO)S(=O)(=O)C(F)(F)C(F)(F)C(F)(F)C(F)(F)C(F)(F)C(F)(F)C(F)(F)C(F)(F)F`, the result was inactive.
Same read-out and setting: under `O=P(O)(O)CCC(F)(F)C(F)(F)C(F)(F)C(F)(F)C(F)(F)C(F)(F)F` stands “inactive”.
The same measure, in the same setting: under `O=S(=O)(O)C(F)(F)C(F)(F)C(F)(F)C(F)(F)C(F)(F)C(F)(F)C(F)(F)C(F)(F)C(F)(F)C(F)(F)F` stands “inactive”.
As to `COc1cc(OC)nc(NC(=O)NS(=O)(=O)Nc2ccccc2C(=O)N(C)C)n1`, the outcome was inactive.
On to `O=C(O)CCC(F)(F)C(F)(F)C(F)(F)C(F)(F)C(F)(F)C(F)(F)F`, for which the result was inactive.
With `O=C1OC2(c3ccccc31)c1cc(I)c(O)c(I)c1Oc1c2cc(I)c(O)c1I`, the AC50 is 2.72 µM (active).
On the same count and under the same terms, under `CCCCCCCCCCCCCCCCCC[N+](C)(C)Cc1ccccc1` stands 2.91 µM (active).
In the case of `Cc1ccc(C(=O)c2ccccc2)cc1`, the outcome was inactive.
Still for that read-out and setting: under `OCCN1CN(CCO)CN(CCO)C1` stands “inactive”.
In the case of `O=C(NCc1ncc(C(F)(F)F)cc1Cl)c1c(Cl)cccc1Cl`, the outcome was inactive.
